{"source": "PubChem BioAssay (NCATS)", "note": "Results filed as inconclusive are left out. Activity calls are given as the source filed them. Calls follow the shape of the dose curve; as a rule, active = well fitted cell-killing curve with a large enough effect; inconclusive = small, poorly fitted or top-dose-only effect; inactive = flat fitted curve, though single readings scatter.", "data": [{"assay": "Cell Viability - LYMP2-007 (AID 979);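 also: cells exposed to compound for 24 h before reading; nearly all actives have a fitted effect of over 60% in size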", "settings": "LYMP2-007 lymphoblastoid cell viability; series mostly up to 92.2 µM", "from_the_text": "NIH Chemical Genomics Center [NCGC]\nNIH Molecular Libraries Screening Centers Network [MLSCN]\nNational Institutes of Environmental Health Sciences [NIEHS]\nNational Toxicology Program [NTP]\nWe have developed a 1536-well cell-based assay for quantitative high throughput screening (qHTS) against a number of cell lines to determine in vitro cytotoxicity of small molecules. This particular assay uses a human lymphoblastoid cell line (LYMP2-007) purchased from Coriell Institute for Medical Research.\nNCGC Assay Protocol Summary:\nThe CellTiter-Glo luminescent cell viability assay (Promega) is a homogeneous method to measure the number of viable cells in culture. The end point readout of this assay is based on quantitation of intracellular ATP, an indicator of metabolic activity, using the luciferase reaction. Luciferase catalyzes the oxidation of beetle Luciferin to oxyluciferin and light in the presence of ATP. The luminescent signal is proportional to amount of ATP present.\nUsing the CellTiter-Glo luminescent cell viability assay, the amount of cellular ATP was measured in the lymphoblastoid cell line with complete culture medium following compound treatment for 24 hours. The assay was performed in opaque white Kalypsys 1536-well plates. In the screen, tetraoctylammonium bromide was used as positive control. Library compounds were measured for their ability to cause acute toxicity in the cell line, as reflected by a decrease in intracellular ATP levels, in a concentration-dependent manner. […] AC50 values were determined from concentration-response data modeled with the standard Hill equation.\nqHTS protocol for CellTiter Glo lymphoblastoid cellular assay\n[Step] [Parameter] [Value] [Description]\n1. Reagent; 5 uL; 2500 lymphoblastoid cells/well\n2. Time; 5 hr; 37 C incubation\n4. Controls; 23 nL; Tetraoctylammonium bromide 6.4pM to 92 uM\n5. Time; 24 hr; 37 C incubation\n6. Reagent; 5 uL; CellTiter Glo reagent\n7. Time; 30 min; Room Temperature\n8. Detection; Luminescence; Viewlux plate reader\nKeywords: cell viability, cytotoxicity, lymphoblastoid cell line, luminescence, NTPHTS, NTPHTS_NCGC, NIEHS, DSSTox, MLSMR, MLSCN, NIH Roadmap, qHTS, NCGC", "values": [{"smiles": "N[C@@H](Cc1c[nH]c2ccc(O)cc12)C(=O)O", "outcome": "inactive"}, {"smiles": "O=c1c(-c2ccc(O)cc2)coc2cc(O)cc(O)c12", "outcome": "inactive"}, {"smiles": "NCCS(=O)(=O)O", "outcome": "inactive"}, {"smiles": "Cc1cn([C@H]2C=C[C@@H](CO)O2)c(=O)[nH]c1=O", "outcome": "inactive"}, {"smiles": "Nc1ccn([C@H]2CC[C@@H](CO)O2)c(=O)n1", "outcome": "inactive"}, {"smiles": "Cn1c(=O)c2[nH]cnc2n(C)c1=O", "outcome": "inactive"}, {"smiles": "Cc1cn([C@H]2C[C@H](N=[N+]=[N-])[C@@H](CO)O2)c(=O)[nH]c1=O", "outcome": "inactive"}, {"smiles": "COc1ccc2c(c1)c(CC(=O)O)c(C)n2C(=O)c1ccc(Cl)cc1", "outcome": "inactive"}, {"smiles": "Nc1c2c(nc3ccccc13)CCCC2", "outcome": "inactive"}, {"smiles": "Cn1c(=O)c2c(ncn2C)n(C)c1=O", "outcome": "inactive"}, {"smiles": "Cc1ccc(-c2cc(C(F)(F)F)nn2-c2ccc(S(N)(=O)=O)cc2)cc1", "outcome": "inactive"}, {"smiles": "NS(=O)(=O)c1cc2c(cc1Cl)NCNS2(=O)=O", "outcome": "inactive"}, {"smiles": "Clc1ccc(C(c2ccccc2Cl)C(Cl)Cl)cc1", "note": "(configuration not stated)", "outcome": "inactive"}, {"smiles": "CC(C)NCC(O)c1ccc(O)c(O)c1", "note": "(configuration not stated)", "outcome": "inactive"}, {"smiles": "CC(C)C(=O)Nc1ccc([N+](=O)[O-])c(C(F)(F)F)c1", "outcome": "inactive"}, {"smiles": "CCC1(c2ccccc2)C(=O)NCNC1=O", "outcome": "inactive"}, {"smiles": "COc1ccc2[nH]cc(CCNC(C)=O)c2c1", "outcome": "inactive"}]}]}
